Source: PubChem BioAssay
An excerpt weighted towards active compounds, which were near 3.5% of everything screened.
MBD2 DNA inh: inhibitors of human MBD2 binding to methylated oligonucleotide. Q9UBB5. TR-FRET. inhibition, % at 4.4 µM. 0.31% of 370,000 active. AID 686964; in the data active = inhibition above about 13%
Target sequence (Q9UBB5 whole entry, looked up): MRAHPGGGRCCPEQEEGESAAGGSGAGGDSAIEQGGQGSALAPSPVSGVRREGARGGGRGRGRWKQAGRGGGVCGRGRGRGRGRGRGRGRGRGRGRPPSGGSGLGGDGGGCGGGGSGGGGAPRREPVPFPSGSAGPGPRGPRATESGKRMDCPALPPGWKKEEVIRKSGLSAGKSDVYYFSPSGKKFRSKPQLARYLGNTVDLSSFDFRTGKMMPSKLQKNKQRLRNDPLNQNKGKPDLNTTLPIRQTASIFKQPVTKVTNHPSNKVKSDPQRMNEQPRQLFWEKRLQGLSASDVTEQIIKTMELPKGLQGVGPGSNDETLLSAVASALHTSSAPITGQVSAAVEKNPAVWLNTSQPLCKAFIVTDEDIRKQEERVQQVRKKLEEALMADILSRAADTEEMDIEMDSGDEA
DNMT1 block: inhibitors of human DNMT1; 0.83% of 360,000 active; AID 588458; inhibition (reported as % activation of signal), % at 10 µM; P26358; DNMT1 molecular beacon, Hinp1I cleavage, fluorescence; in the data active = inhibition above about 50%
PG9 binder: binds the HIV-1 gp120 antibody PG9; TR-FRET gp120-PG9 antibody binding; inhibition, % at 6.7 µM; 0.43% of 360,000 active; in the data active = inhibition above about 8.5%
UHRF1 binding: UHRF1 methyl-DNA binding inhibition | inhibition, % at 4.4 µM | 0.75% of 370,000 active | AID 687016 | UHRF1 binding to methylated oligo, TR-FRET | Q96T88; in the data active = inhibition above about 21%;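 also: UHRF1 SRA domain binding a hemimethylated CpG hairpin DNA probe; 0% = median of test compound wells and 100% = reference inhibitor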
rCAG binder: molecules binding r(CAG) RNA repeats | r(CAG) RNA repeat, TO-PRO-1 dye displacement fluorescence | inhibition, % at 3 µM | 1.3% of 370,000 active;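 active = inhibition above the plate cutoff, the mean of all test compounds on that plate plus 3 SD, cut at about 35% in these data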;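 also: 0% = DMSO alone and 100% = 100 µM mitoxantrone as full dye displacement; higher means more dye released from RNA so lower well fluorescence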
LEDGF integ inh: blocks HIV-1 LEDGF/p75-dependent DNA integration. 0.64% of 370,000 active. AID 743269. TR-FRET IN-LEDGF/p75 DNA integration, Eu/Cy5. inhibition, % at 3.7 µM;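 active = inhibition above the screen-wide mean plus 3 SD, cut at about 13% in these data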;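 also: signal is the Cy5 over europium emission ratio at 671 and 618 nm; 0% = plate median of compound wells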
rCAG bind conf: r(CAG) RNA repeat binding, confirmation; shares compounds with rCAG binder; TO-PRO-1 dye displacement fluorescence; inhibition, % at 3 µM; 70% of 4,300 active; AID 652065;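 active = inhibition above a per-plate cutoff, the mean inhibition of sample wells plus 3 SD, cut at about 35% in these data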;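 also: loss of TO-PRO-1 fluorescence as compound displaces dye from 1x1 AA loop RNA; 0% = DMSO only wells and 100% = 100 µM mitoxantrone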
DNA CAG counter: disrupts DNA CAG TO-PRO-1 complex, flagging rCAG hits | shares compounds with rCAG binder | d(CAG) DNA oligo TO-PRO-1 dye displacement, fluorescence | inhibition, % at 3 µM | 94% of 4,300 active;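 active = inhibition above its plate's cutoff, the mean test-well inhibition plus 3 SD, cut at about 4.8% in these data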;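 also: 0% = DNA dye mix with DMSO and 100% = 100 µM mitoxantrone; hits displace the dye from DNA and so lower well fluorescence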
dCAG dye DR: disrupts DNA CAG TO-PRO-1 complex in dose response; shares compounds with rCAG binder; DNA CAG/GTC duplex TO-PRO-1 dye displacement fluorescence; IC50, µM; 20% of 250 active; AID 686960; in the data active = IC50 below about 10 µM
Numbers without * were called inactive; i = inactive; nt = no result shown.

SMILES | MBD2 DNA inh | DNMT1 block | PG9 binder | UHRF1 binding | rCAG binder | LEDGF integ inh | rCAG bind conf | DNA CAG counter | others
COc1ccc(OC)c(C(=O)c2c(C)oc3cc([N+](=O)[O-])c(O)c([N+](=O)[O-])c23)c1 | -17 | -3 | -1 | -7 | 35* | -2 | 21 | 4
Cc1ccc(/C=C2\SC(=S)N(Cc3ccccc3)C2=O)o1 | -4 | -19 | 0 | 0 | 29 | 0 | nt | nt
O=C(Nc1ccc2ccccc2c1)c1ccc(NS(=O)(=O)c2ccc(Br)s2)cc1 | -3 | 0 | -1 | -1 | 71* | 1 | 88* | 57*
CN(C)CCCNc1nc2cc(-c3ccc4c(ccn4C)c3)sc2c(=O)n1C | 2 | -22 | -2 | -1 | 16 | -5 | nt | nt
COc1cccc([C@@H]2CC=C(C(=O)O)[C@H](c3ccc(C)cc3)N2S(=O)(=O)c2ccc(C)cc2)c1 | 0 | 1 | -1 | 4 | 30 | -3 | nt | nt
N=c1c(S(=O)(=O)c2ccc(Br)cc2)cc2c(=O)n3ccccc3nc2n1Cc1ccccc1 | -1 | 0 | -2 | 0 | 2 | 0 | nt | nt
Cc1sc2c(c1C)C(O)=C(C(=O)Nc1ccccc1)S(=O)(=O)N2C | 2 | 0 | -2 | -1 | 43* | -2 | 27 | 6.9*
COc1ccc(C(=O)NNC(=S)NC(=O)c2cc(-c3ccccc3)nc3ccccc23)cc1 | 1 | -2 | -1 | -6 | 65* | 0 | 79* | 33*
CC(C)N(C)c1ncnc2c1ncn2[C@H]1CN(Cc2ccc3c(c2)OCO3)C[C@@H](CO)O1 | -1 | 6 | 1 | -2 | 2 | 2 | nt | nt
N#C/C(=N\Nc1cccc(Cl)c1)C(=O)c1ccccc1 | -4 | -3 | -2 | 0 | 73* | 2 | 44* | 11*
Cc1ccc2c(=O)n3c(nc2c1)C(C)NC(=O)c1cccnc1-3 (stereo unspecified) | 0 | 2 | 1 | 0 | 1 | 0 | nt | nt
Cc1nc(C)c(-c2csc(Nc3ccc(O)c(C(=O)O)c3)n2)s1 | -9 | -6 | -5 | 0 | 35* | -8 | 29 | 6.2*
Oc1ccc(/C=N/N(Cc2ccccc2)c2ccccc2)c(O)c1O | 0 | -6 | -1 | -2 | 38* | 1 | 45* | 25*
C/C(=N\NC(=O)Cc1cccn1C)c1ccco1 | 2 | -4 | -3 | -2 | 5 | 4 | nt | nt
O=C(CN1C(=O)S/C(=C\c2cc(Cl)c(O)c(Cl)c2)C1=O)Nc1ccccc1 | -4 | -3 | -2 | 0 | 48* | 1 | 50* | 16*
CCCn1c(=S)[nH]c2sc3c(c2c1=O)CCCC3 | 3 | 1 | 2 | -2 | 2 | 0 | nt | nt
COc1cccc(NC(=O)N(C)C[C@H]2OCc3ccccc3-c3c(n(C)c4ccccc34)C(=O)N([C@H](C)CO)C[C@H]2C)c1 | -1 | nt | -1 | -2 | 9 | 2 | nt | nt
Cc1ccc(S(=O)(=O)Nc2ccc3ccccc3c2[N+](=O)[O-])cc1 | -7 | -9 | -3 | 2 | 61* | 11 | 52* | 18*
CCOC(=O)c1c(-c2cccs2)csc1NC(=O)CSc1ncn[nH]1 | nt | -16 | nt | nt | nt | nt | nt | nt
O=C1N/C(=N/S(=O)(=O)Cc2ccccc2)S/C1=C/c1ccc2c(c1)OCO2 | -5 | 2 | -2 | -2 | 66* | 1 | 56* | 19*
O=C(Nc1ccccc1C(=O)O)c1ccc(Br)c(S(=O)(=O)NCc2ccccc2)c1 | -6 | -2 | -1 | 0 | 73* | 4 | 61* | 22*
Cc1ccc(-c2cc(C(=O)NN3CCOCC3)c3cc(Br)ccc3n2)o1 | -2 | 0 | 2 | -4 | 8 | 0 | nt | nt
O=C(Nc1ccc(S(=O)(=O)Nc2cnc3ccccc3n2)cc1)c1ccc(Cl)c([N+](=O)[O-])c1 | 3 | -5 | -2 | -1 | 79* | -1 | 67* | 30*
O=C(c1cccc(F)c1F)N1CCCC(c2nc(-c3cccs3)no2)C1 (stereo unspecified) | 2 | nt | nt | -1 | -1 | 0 | nt | nt
COc1ccc([C@@H]2CC=C(C(=O)O)[C@H](c3ccc(F)cc3)N2S(=O)(=O)c2ccccc2C)cc1 | 3 | -2 | -3 | 2 | 59* | 4 | 45* | 13*
SMILES | MBD2 DNA inh | DNMT1 block | PG9 binder | UHRF1 binding | rCAG binder | LEDGF integ inh | rCAG bind conf | DNA CAG counter | others
Cc1cc(NS(=O)(=O)c2ccc(NC(=O)CCCOc3cccc(C)c3C)cc2)no1 | 4 | -1 | -3 | 3 | 63* | -6 | 62* | 17*
CCC(NC(=O)NCc1ccccc1)(C(F)(F)F)C(F)(F)F | -6 | -19 | -2 | -1 | -1 | -1 | nt | nt
CCC(Sc1nc(C)cc(=O)[nH]1)C(=O)Nc1nc(-c2ccccc2)cs1 (stereo unspecified) | 2 | -7 | -3 | 2 | 49* | 1 | 60* | 23*
O=C(N/N=C/c1ccccc1)c1c(O)c2ccccc2[nH]c1=O | 2 | 1 | 0 | 1 | 2 | -3 | nt | nt
O=C(Nc1ccccc1C(=O)NCc1ccccc1)c1ccccc1Br | -7 | -1 | 2 | -2 | -2 | 1 | nt | nt
C[C@@H]1ON(C)[C@H]2C[C@H]3c4[nH]c5c(-c6ccccc6)cccc5c4CCN3C(=O)[C@@H]12 | -1 | nt | -2 | -1 | 5 | -3 | nt | nt
COc1cc(-c2c(C#N)c(=O)[nH]c3c2c(C)nn3-c2ccccc2)ccc1O | -2 | 0 | -1 | 2 | 36* | -2 | 30 | 6.3*
Cc1cc(C(=O)OCC(=O)NC2CCCCC2C)c2ccccc2n1 (stereo unspecified) | -1 | 5 | 1 | 3 | 0 | -1 | nt | nt
COc1ccc(CNCC#CC2=CCCCC2)c(OC)c1 | 0 | nt | nt | -2 | 2 | 3 | nt | nt
O=C(CNC(=O)OCc1ccccc1)NC(Cc1cnc[nH]1)C(=O)O (stereo unspecified) | -3 | -3 | 0 | 2 | 3 | 5 | nt | nt
O=C(CSc1nnnn1-c1cccc2ccccc12)NC(C(=O)O)(c1ccccc1)c1ccccc1 | 2 | -4 | -2 | -2 | 46* | 6 | 36* | 10*
Cc1ccc(NC(=O)[C@@H]2CC(=O)O[C@@H]2c2ccccc2)c(C)c1 | 1 | nt | nt | 0 | 0 | -2 | nt | nt
O=S(=O)(O)c1ccc(N2N=C(c3ccccc3)CC2c2ccccc2)cc1 (stereo unspecified) | 2 | -2 | -1 | 2 | 79* | 10 | 56* | 19*
CCOC(=O)c1sc(N2C(=O)C(O)=C(C(=O)c3ccco3)C2c2ccc([N+](=O)[O-])cc2)nc1C (stereo unspecified) | -1 | -6 | 0 | -3 | 80* | -1 | 85* | 55*
